This note sets out measurements from PubChem BioAssay (NCI).

Test in all cases: NCI-60 one-dose screen, 48 h (100 = growth as untreated, 0 = no growth, -100 = all killed)
Conditions in all cases: 10 µM unless noted

Experiment [1] concerns HCT-15 colon.
The test system of experiment [2] is HT29 colon.
The test system of experiment [3] is SNB-75 CNS.
For experiment [4], the system named is SNB-19 CNS.
Experiment [5] relates to U251 CNS.
Experiment [6] concerns PC-3 prostate.
In experiment [7] the test system is SK-MEL-5 melanoma.
Experiment [8] has as its system UACC-62 melanoma.
Experiment [9] concerns LOX IMVI melanoma.
In experiment [10] the test system is SK-MEL-28 melanoma.
Experiment [11] deals with SK-MEL-2 melanoma.
Experiment [12] has as its system EKVX NSCLC.
For experiment [13], the system named is SN12C renal.
For experiment [14], the system named is UO-31 renal.
Experiment [15] concerns TK-10 renal.
Experiment [16] relates to ACHN renal.
In experiment [17] the test system is CAKI-1 renal.
The test system of experiment [18] is A498 renal.
Experiment [19] has as its system HL-60(TB) leukemia.
For experiment [20], the system named is CCRF-CEM leukemia.

Where “and” joins values, the source holds several entries; their conditions need not be identical. Equal entries are not always repeated. This is part of a sample that, as a whole, favours compounds with a hit. Of some 83,000 tested, about 20% had one in any assay.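 Treatment: one concentration, 48 hours, 96-well format. Scoring: percent growth, with anything below 10 considered active.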 Calls of active or inactive are those of the source.

As for `C=C1C(=O)OC2CC3(C)OC3C3OC3C3=CC(OC3=O)C12` (centres undefined), the growth was 46.4% (inactive) and 36% (inactive) in [1]; 98.2% (inactive) and 79.6% (inactive) in experiment [2]; 87.7% (inactive) and 90.1% (inactive) in experiment [3]; 104% (inactive) and 103% (inactive) in [4]; 103% (inactive) and 104% (inactive) in experiment [5]; 106% (inactive) and 92.2% (inactive) in [6]. The growth in experiment [7] is 109% (inactive) and 95% (inactive); in [8], 99.3% (inactive) and 82.7% (inactive); in experiment [9], 93.1% (inactive) and 92% (inactive); in experiment [10], 52.6% (inactive) and 73.8% (inactive); in experiment [11] it was 100% (inactive); in experiment [12] it was 111% (inactive). Besides, the growth was 100% (inactive) and 97.4% (inactive) in [13]; 44.3% (inactive) and 44.2% (inactive) in [14]; 16.7% (inactive) and -22.5% (active) in experiment [15]; -5.94% (active) and -29% (active) in experiment [16]; 4.76% (active) and 6.96% (active) in experiment [17]; 113% (inactive) and 106% (inactive) in experiment [18]. For the same compound, the growth in experiment [19] was -17.4% (active) and 3.33% (active); in experiment [20], -42.4% (active) and -54.4% (active).

Take `C/C(=N/OC(=O)N(C)C)c1ccc(Cl)c(Cl)c1`: the growth in [1] was 107% (inactive); in [2], 95.2% (inactive); in experiment [3], 116% (inactive); in [4], 99.4% (inactive); in [5] it was 105% (inactive); in [6], 93.7% (inactive). Also, the growth in [7] was 99.3% (inactive); in experiment [8], 97.8% (inactive); in [9], 99.2% (inactive); in experiment [10] it was 105% (inactive); in experiment [11] it was 111% (inactive); in [12] it was 123% (inactive). In addition, the growth in [13] is 95% (inactive); in [14], 94.7% (inactive); in [15], 101% (inactive); in experiment [16], 112% (inactive); in [17], 102% (inactive); in experiment [18] it was 99.6% (inactive). The figures for the growth in experiment [19] and in [20] were 112% (inactive) and 98.2% (inactive), respectively.

With `C[C@]12CC[C@H]3[C@@H](C[C@@H]4SC(Nc5ccccc5)=N[C@@]45C/C(=N/O)CC[C@]35C)[C@@H]1CCC2=O`, the growth in [1] is 44.3% (inactive); in [2], 32.1% (inactive); in [3] it was 76% (inactive); in [4], 60.3% (inactive); in experiment [5] it was 37.5% (inactive); in experiment [6], 60.5% (inactive). For the same compound, the growth is 84.5% (inactive) in experiment [7]; 86% (inactive) in [8]; -4.53% (active) in experiment [9]; 73.3% (inactive) in [10]; 69% (inactive) in experiment [11]; 86.6% (inactive) in [12]. Besides, the growth was 84.7% (inactive) in experiment [13]; 91.5% (inactive) in [14]; 102% (inactive) in experiment [15]; 60.4% (inactive) in experiment [16]; 59.3% (inactive) in [17]; 96.3% (inactive) in experiment [18]. Besides, in [19], the growth is 70.1% (inactive).

As for `CCC1(CCSC#N)C(=O)NC(=O)NC1=O`, the growth in [1] was 99.6% (inactive); in experiment [2] it was 100% (inactive); in experiment [3] it was 97.1% (inactive); in [4], 101% (inactive); in [5], 93.9% (inactive); in experiment [6], 92.5% (inactive). The growth in experiment [7] is 100% (inactive); in [8], 104% (inactive); in experiment [9] it was 101% (inactive); in experiment [10] it was 110% (inactive); in experiment [11], 109% (inactive); in experiment [12], 93.2% (inactive). Besides, the growth in [13] is 104% (inactive); in experiment [14], 87% (inactive); in [15], 86.5% (inactive); in experiment [16] it was 106% (inactive); in experiment [17] it was 98.7% (inactive); in experiment [18], 90.9% (inactive). Further, the results for the growth in experiment [19] and in experiment [20] were 98.3% (inactive) and 103% (inactive), respectively.

In the case of `C#COc1cccc(Nc2ncnc3cc(NC(=O)CF)ccc23)c1`, the growth in [1] is 28.6% [6.25 µM] (inactive); in [2] it was 4.41% [6.25 µM] (active); in [3], 48.2% [6.25 µM] (inactive); in experiment [4], 33.7% [6.25 µM] (inactive); in experiment [5], 23.1% [6.25 µM] (inactive); in experiment [6], 36% [6.25 µM] (inactive). The growth is 36.2% [6.25 µM] (inactive) in experiment [7]; 26.4% [6.25 µM] (inactive) in experiment [8]; 36.8% [6.25 µM] (inactive) in experiment [9]; 60.4% [6.25 µM] (inactive) in [10]; 21.6% [6.25 µM] (inactive) in experiment [11]; 67.8% [6.25 µM] (inactive) in experiment [12]. Also, the growth in experiment [13] is 54.7% [6.25 µM] (inactive); in experiment [14] it was 60.9% [6.25 µM] (inactive); in experiment [15], 60.7% [6.25 µM] (inactive); in experiment [16], 48.3% [6.25 µM] (inactive); in [17], 45.5% [6.25 µM] (inactive); in [18], 75.3% [6.25 µM] (inactive). Also, the growth is 54.5% [6.25 µM] (inactive) in [19] and -7.49% [6.25 µM] (active) in [20].

`CC(=O)OC1CC2(O)C(CCC3(C)C(c4ccc(=O)oc4)CCC32O)C2(C)CCC(OC3OC(CO)C(O)C(O)C3O)C=C12` (centres undefined): the growth in [1] was -85.2% (active); in experiment [2], -55% (active); in experiment [3], -61.4% (active); in experiment [4], -94% (active); in experiment [5], -92.1% (active); in experiment [6], -55.2% (active). Also, the growth in [7] is -91.9% (active); in experiment [8] it was -65.6% (active); in experiment [9], -85.4% (active); in [10], -31.7% (active); in experiment [11], -23.2% (active); in experiment [12], -89.1% (active). Moreover, the growth is -6.05% (active) in [13]; -80.8% (active) in experiment [14]; -92.3% (active) in experiment [15]; -79.8% (active) in experiment [16]; -93.5% (active) in experiment [17]; -33.8% (active) in [18]. In addition, the growth is -46.1% (active) in experiment [19] and -25.1% (active) in [20].
